Data published in the supplement of paper PMC7380943.

tested on: CLZ3 (HCA2 human fibroblast dual HR-NHEJ reporter); test: NHEJ repair efficiency (GFP+ cells) relative to control (log10 fold); higher = more non-homologous end joining; settings: 5 µM; doxycycline 0.5 ug/mL
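Further: compound given one day ahead of doxycycline, which switches on I-SceI endonuclease to cut the chromosomally integrated reporter and create DSBs.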

Row | SMILES | NHEJ repair efficiency (log10)
1 | COc1ccc(-c2oc3c(CC=C(C)C)c(O[C@@H]4O[C@H](CO)[C@@H](O)[C@H](O)[C@H]4O)cc(O)c3c(=O)c2O[C@@H]2O[C@@H](C)[C@H](O)[C@@H](O)[C@H]2O)cc1 [Icariine] | -0.13
2 | C[C@H]1[C@H](C)CC[C@]2(C(=O)O[C@@H]3O[C@H](CO[C@@H]4O[C@H](CO)[C@@H](O[C@@H]5O[C@@H](C)[C@H](O)[C@@H](O)[C@H]5O)[C@H](O)[C@H]4O)[C@@H](O)[C@H](O)[C@H]3O)CC[C@]3(C)C(=CC[C@@H]4[C@@]5(C)C[C@@H](O)[C@H](O)[C@@](C)(CO)[C@@H]5[C@H](O)C[C@]43C)[C@H]12 [Madecassoside] | 0.0946
3 | O=C(O)C(O)c1ccccc1 (stereo not drawn) [Mandelic Acid] | 0.0554
4 | COC(=O)c1ccc(O)cc1 [Methylparaben] | 0.0529
5 | CC1(C)CC[C@]2(C(=O)O[C@@H]3O[C@H](CO[C@@H]4O[C@H](CO)[C@@H](O)[C@H](O)[C@H]4O)[C@@H](O)[C@H](O)[C@H]3O)CC[C@]3(C)C(=CC[C@@H]4[C@@]5(C)CC[C@H](O[C@@H]6OC[C@H](O)[C@H](O)[C@H]6O)[C@@](C)(CO)[C@@H]5CC[C@]43C)[C@@H]2C1 [Akebiasaponin D] | 0.328
6 | OCCc1ccc(O)cc1 [Tyrosol] | 0.117
7 | O=C(/C=C/c1ccc(O)c(O)c1)O[C@@H]1[C@H](O)C[C@@](O)(C(=O)O)C[C@H]1OC(=O)/C=C/c1ccc(O)c(O)c1 [Isochlorogenic acid B] | 0.142
8 | C[C@@H]1CC[C@@]2(OC1)O[C@H]1C[C@H]3[C@@H]4CC=C5C[C@@H](O)C[C@@H](O)[C@]5(C)[C@H]4CC[C@]3(C)[C@H]1[C@@H]2C [Ruscogenin] | -0.0127
